Reference: PubChem BioAssay
For part of these data: Results with a measured potency or affinity are listed apart. Activity calls are given as the source filed them.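 Rule for the calls, unless noted: active = compound raising the membrane signal above positive-control mean plus 3 SD in both repeats, and a primary screen hit; inactive = the rest.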

Columns and labels:
[1] = system: TRPC4 beta (transient receptor potential cation channel C4), mouse; assay: TRPC4 cation channel opening, retest – cell-based, Fluo4 calcium, HEK293 TRPC4beta/mu-opioid, duplicates, 10 µM, confirmation (AID 2426;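 active = fluorescence ratio normalized to control raised more than 50% in primary screen plus both repeat runs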); details: Fluo4 calcium fluorescence, at 10 µM; active compounds read high
[2] = system: transient receptor potential cation channel C4 beta (TRPC4), mouse; assay: TRPC4 cation channel opening, second retest – cell-based, second round, Fluo4, HEK293 TRPC4beta/mu-opioid, 1 µM, confirmation (AID 2461;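 active = primary screen active and over 50% activation in each of two duplicate runs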); details: Fluo4 calcium fluorescence, at 1 µM; active compounds read high
[3] = system: TRPC4 (transient receptor potential cation channel C4 beta), mouse; assay: potentiation of DAMGO EC20 TRPC4 response – cell-based, second round, Fluo-4, HEK293 TRPC4beta/mu-opioid, 1 µM, confirmation (AID 2554;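 active = primary screen hit whose fluorescence ratio, in both repeats, exceeds the weak agonist control mean by 3 SD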); details: DAMGO EC20, Fluo-4 calcium flux, at 1 µM; active compounds read high
[4] = system: TRPC4 beta (transient receptor potential cation channel C4), mouse; assay: potentiation of DAMGO EC20 TRPC4 response – cell-based, Fluo-4, HEK293 TRPC4beta/mu-opioid, confirmation (AID 2555;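 active = primary screen hit whose calcium fluorescence ratio, in both repeats, exceeds the weak agonist control mean by 3 SD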); details: DAMGO EC20, Fluo-4 calcium flux, at 10 µM; active compounds read high
[5] = target: Short transient receptor potential channel 4 (Mus musculus) (UniProt Q9QUQ5); assay: blockers of DAMGO-evoked TRPC4 calcium flux – cell-based, Fluo4, HEK293 TRPC4beta/mu-opioid, confirmation (AID 2636;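 active = calcium signal cut by more than 3 SD below the full-agonist control yet still positive, in both repeats and the earlier primary screen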); details: at 10 µM; active compounds read high
Sequence of Short transient receptor potential channel 4 (Mus musculus) (Q9QUQ5 whole entry, looked up): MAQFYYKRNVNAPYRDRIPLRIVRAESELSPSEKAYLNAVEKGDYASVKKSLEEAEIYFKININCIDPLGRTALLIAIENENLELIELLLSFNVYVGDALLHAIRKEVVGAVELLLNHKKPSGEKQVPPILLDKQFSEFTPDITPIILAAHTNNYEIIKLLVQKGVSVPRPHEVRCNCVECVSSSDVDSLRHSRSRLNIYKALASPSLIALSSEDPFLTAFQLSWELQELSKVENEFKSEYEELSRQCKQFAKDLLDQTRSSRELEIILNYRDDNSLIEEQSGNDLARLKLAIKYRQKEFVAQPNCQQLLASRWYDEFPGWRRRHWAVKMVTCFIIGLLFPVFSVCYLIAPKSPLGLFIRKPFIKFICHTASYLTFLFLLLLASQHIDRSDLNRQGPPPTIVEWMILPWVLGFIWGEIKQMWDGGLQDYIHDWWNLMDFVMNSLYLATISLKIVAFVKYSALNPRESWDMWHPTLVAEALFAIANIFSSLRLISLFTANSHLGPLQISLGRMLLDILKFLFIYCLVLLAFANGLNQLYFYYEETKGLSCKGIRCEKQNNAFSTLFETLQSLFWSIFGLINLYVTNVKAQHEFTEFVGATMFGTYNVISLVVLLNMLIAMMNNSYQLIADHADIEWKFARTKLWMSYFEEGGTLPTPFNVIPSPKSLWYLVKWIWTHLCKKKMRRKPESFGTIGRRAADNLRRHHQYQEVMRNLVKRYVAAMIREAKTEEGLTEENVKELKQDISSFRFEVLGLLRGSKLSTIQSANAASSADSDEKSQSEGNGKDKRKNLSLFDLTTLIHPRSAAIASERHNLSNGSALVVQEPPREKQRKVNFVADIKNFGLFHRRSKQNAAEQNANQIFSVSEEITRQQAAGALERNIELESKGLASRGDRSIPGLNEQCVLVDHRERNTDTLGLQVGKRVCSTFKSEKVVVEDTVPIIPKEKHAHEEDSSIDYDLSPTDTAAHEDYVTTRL

[6] = target: Short transient receptor potential channel 4 (Mus musculus) (UniProt Q9QUQ5); assay: blockers of DAMGO-evoked TRPC4 calcium flux – cell-based, second round, Fluo4, HEK293 TRPC4beta/mu-opioid, 1 µM, confirmation (AID 2637;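 active = calcium signal ratio cut to more than 3 SD under the fully stimulated control mean yet still positive, in both repeats and the primary screen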;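 for inhibition: percent of integrated ratio relative to wells lacking test compound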); details: at 1 µM; active compounds read high
[7] = target: Short transient receptor potential channel 4 (Mus musculus) (UniProt Q9QUQ5); assay: calcium entry via TRPC4 opening agents – cell-based, HEK293 TRPC4/mu-opioid, Fluo-4 calcium, dose response (AID 434937;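 active = primary screen activator hit with a dose response curve and TRPC4 channel activation at any tested dose; inactive = no activation, no dose response, or not a primary hit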)
[8] = target: Short transient receptor potential channel 4 (Mus musculus) (UniProt Q9QUQ5); assay: potentiation of DAMGO-evoked TRPC4 calcium signal – cell-based, HEK293 TRPC4/mu-opioid, Fluo-4 calcium, EC20 DAMGO, dose response (AID 434941;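 active = earlier screen potentiator hit that boosts the TRPC4 ion channel at some dose, with a dose response; inactive = no potentiation, no dose response, or not a prior hit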;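 note: calcium entry triggered by an EC20 dose of DAMGO at the co-expressed mu-opioid receptor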)
[9] = target: Short transient receptor potential channel 6 (Mus musculus) (UniProt Q61143); assay: TRPC6 blockade by TRPC4 inhibitor hits – cell-based, HEK293, membrane potential dye, duplicate, selectivity assay for TRPC4 inhibitor project, confirmation (AID 434948;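 active = active in primary screen and both duplicates, each dropping signal beyond three positive-control SD with fluorescence still positive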); details: HEK293 TRPC6, membrane potential dye fluorescence, at 10 µM, stimulated with maximal-effect acetylcholine; active compounds read high
Sequence of Short transient receptor potential channel 6 (Mus musculus) (Q61143 whole entry, looked up): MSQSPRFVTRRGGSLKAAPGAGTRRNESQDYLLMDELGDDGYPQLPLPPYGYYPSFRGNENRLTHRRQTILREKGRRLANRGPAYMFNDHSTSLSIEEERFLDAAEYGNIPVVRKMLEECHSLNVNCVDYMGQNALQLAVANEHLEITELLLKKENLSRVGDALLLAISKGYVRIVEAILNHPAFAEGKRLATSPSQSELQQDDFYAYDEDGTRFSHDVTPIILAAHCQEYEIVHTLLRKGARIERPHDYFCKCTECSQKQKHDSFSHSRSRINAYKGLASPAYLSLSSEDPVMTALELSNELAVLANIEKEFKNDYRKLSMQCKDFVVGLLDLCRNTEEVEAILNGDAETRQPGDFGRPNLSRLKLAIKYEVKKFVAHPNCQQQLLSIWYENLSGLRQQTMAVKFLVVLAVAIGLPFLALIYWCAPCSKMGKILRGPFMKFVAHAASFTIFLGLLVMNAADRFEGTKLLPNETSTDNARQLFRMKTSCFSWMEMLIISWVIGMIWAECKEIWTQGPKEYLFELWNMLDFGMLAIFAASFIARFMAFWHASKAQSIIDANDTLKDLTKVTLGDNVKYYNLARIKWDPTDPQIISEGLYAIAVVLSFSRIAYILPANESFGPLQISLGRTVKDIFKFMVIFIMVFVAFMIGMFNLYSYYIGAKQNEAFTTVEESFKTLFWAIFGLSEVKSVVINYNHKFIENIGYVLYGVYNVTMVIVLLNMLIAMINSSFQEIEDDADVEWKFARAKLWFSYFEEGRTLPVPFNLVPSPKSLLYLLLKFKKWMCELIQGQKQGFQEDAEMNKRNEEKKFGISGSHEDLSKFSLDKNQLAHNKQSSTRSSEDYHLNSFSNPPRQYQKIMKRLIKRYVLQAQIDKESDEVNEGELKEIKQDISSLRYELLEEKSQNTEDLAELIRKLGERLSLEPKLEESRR

[10] = target: Short transient receptor potential channel 6 (Mus musculus) (UniProt Q61143); assay: TRPC6 opening by TRPC4 activator hits – cell-based, HEK293, membrane potential dye, duplicate, selectivity assay for TRPC4 activator project, confirmation (AID 434950;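 active = membrane potential signal rise above negative control mean plus 3 SD in both duplicates, also active in the earlier TRPC4 screen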); details: HEK293 TRPC6, membrane potential fluorescence, at 10 µM; activation: active compounds read high; outcome: activation
[11] = target: Short transient receptor potential channel 6 (Mus musculus) (UniProt Q61143); assay: positive modulators of mouse TRPC6 channel – HEK293 cells, membrane potential dye, duplicate, selectivity assay for TRPC4 potentiator project, confirmation (AID 434952); details: HEK293 TRPC6, membrane potential dye fluorescence, at 10 µM, maximal acetylcholine added after compound; active compounds read high
[12] = target: Short transient receptor potential channel 4 (Mus musculus) (UniProt Q9QUQ5); assay: calcium flux activators in TRPC4/5HT1a cells, counter-screen for TRPC4 activator project, cell-based, second counter screen, HEK293 TRPC4/5HT1a, Fluo-4 (AID 434977;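 active = calcium signal rise above buffer-control mean plus 5 SD in both duplicates, and also a hit in the primary screen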); details: Fluo-4 calcium flux, at 10 µM; active compounds read high
[13] = serotonin-gated TRPC4 signal block – cell-based, second counter screen, HEK293 TRPC4/5HT1a, Fluo-4, counter-screen for TRPC4 inhibitor project, confirmation (AID 434978;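 active = primary screen active whose calcium signal fell more than 3 SD beyond the full-serotonin control mean in both duplicate plates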;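 for outcome: serotonin given first at submaximal then at maximal dose after compound preincubation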); details: Fluo-4 calcium flux, at 10 µM, serotonin added to trigger calcium flux; active compounds read high
[14] = system: TRPC4 (mouse), co-expressed with 5HT1a in HEK293; assay: enhancement of serotonin-evoked TRPC4 response – cell-based, second counter screen, HEK293 TRPC4/5HT1a, Fluo-4, counter-screen for TRPC4 potentiator project, confirmation (AID 434979;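 active = signal rise over 3 SD above mean of control wells given weak agonist, in both repeats and first screen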); details: Fluo-4 calcium flux, at 10 µM, serotonin added at its EC20 dose; active compounds read high
[15] = nonspecific calcium rise without TRPC4 – cell-based, HEK293 mu-opioid receptor line, counter-screen for TRPC4 activator project, confirmation (AID 449723;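 active = hit in primary screen, with calcium signal over 5 SD above buffer well mean in both duplicates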;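 note: counter screen cells carry the mu-opioid receptor alone and lack TRPC4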); details: HEK293 mu-opioid cells, Fluo-4 calcium fluorescence, at 10 µM; active compounds read high
[16] = nonspecific potentiation of DAMGO calcium response – cell-based, HEK293 mu-opioid receptor line, counter-screen for TRPC4 allosteric potentiator project, confirmation (AID 449724;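 active = calcium signal rise more than 3 SD above the low-dose agonist control mean, in both duplicate plates and the primary screen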); details: HEK293 mu-opioid receptor cells, Fluo-4 calcium flux, at 10 µM, compound added before EC20 DAMGO stimulus; active compounds read high

Compound | outcome [1] | outcome [2] | outcome [3] | outcome [4] | inhibition [5] | inhibition [6] | outcome [7] | outcome [8] | inhibition [9] | outcome [10] | outcome [11] | outcome [12] | inhibition [13] | outcome [14] | outcome [15] | outcome [16] | outcome [6] | outcome [9] | outcome [13] | outcome [5]
N=c1c2c(n(Cc3ccc(Cl)cc3)c3c1CCC3)CCC2 | inactive | inactive | inactive | inactive | 96% (active) | 50% (active) | inactive | inactive | 34.5% (active) | inactive | inactive | inactive | 10.6% (active) | inactive | inactive | inactive | – | – | – | –
CCn1cc(CN2CCCC(CO)(Cc3cccc(Cl)c3)C2)cn1 (stereo not given) | inactive | inactive | inactive | inactive | 94% (active) | – | inactive | inactive | – | inactive | inactive | inactive | 38.8% (active) | inactive | inactive | inactive | inactive | inactive | – | –
Cc1cc(OCC(=O)Nc2ccc(N3CCN(C)CC3)cc2)ccc1Cl | inactive | inactive | inactive | inactive | 79% (active) | – | inactive | inactive | – | inactive | inactive | inactive | – | inactive | inactive | inactive | inactive | inactive | inactive | –
CCc1cccc(OCC(=O)Nc2ccc(C(=O)O)cc2NC(=O)COc2cccc(CC)c2)c1 | inactive | inactive | inactive | inactive | 93% (active) | – | inactive | inactive | – | inactive | inactive | inactive | 40.9% (active) | inactive | inactive | inactive | inactive | inactive | – | –
COc1ccc(O)c(C(=O)c2cnc3c(c2)c(=O)[nH]c(=O)n3C)c1 | inactive | inactive | inactive | inactive | 92% (active) | 63% (active) | inactive | inactive | – | inactive | inactive | inactive | 20% (active) | inactive | inactive | inactive | – | inactive | – | –
CCc1cc(C(c2cccc(OC)c2)N2CCOCC2)c(NC(=O)c2ccccc2)s1 (stereo not given) | inactive | inactive | inactive | inactive | 62% (active) | – | inactive | inactive | – | inactive | inactive | inactive | 28% (active) | inactive | inactive | inactive | inactive | inactive | – | –
NC(=NC1CCCCC1)c1ccc(Cl)cc1 | inactive | inactive | inactive | inactive | 97% (active) | 66% (active) | inactive | inactive | – | inactive | inactive | inactive | 22.8% (active) | inactive | inactive | inactive | – | inactive | – | –
CCCOc1cccc(C(=O)NCCNC(=O)c2ccco2)c1 | inactive | inactive | inactive | inactive | – | – | inactive | inactive | – | inactive | inactive | inactive | – | inactive | inactive | inactive | inactive | inactive | inactive | inactive
CCCCC(CC)c1nnc(NC(=O)c2cccs2)s1 (stereo not given) | inactive | inactive | inactive | inactive | 90% (active) | – | inactive | inactive | – | inactive | inactive | inactive | 40.9% (active) | inactive | inactive | inactive | inactive | inactive | – | –
Cc1cc(C)c2nc(C)cc(N/N=C/c3ccc(O)cc3)c2c1 | inactive | inactive | inactive | inactive | 91% (active) | – | inactive | inactive | 35% (active) | inactive | inactive | inactive | – | inactive | inactive | inactive | inactive | – | inactive | –
N#C/C(=N\Nc1cccc([N+](=O)[O-])c1)C(=O)c1ccc(Br)cc1 | inactive | inactive | inactive | inactive | 98% (active) | – | inactive | inactive | 21.5% (active) | inactive | inactive | inactive | 12.4% (active) | inactive | inactive | inactive | inactive | – | – | –
Cc1c(CCOC(=O)c2ccc([N+](=O)[O-])cc2)sc[n+]1CC(=O)c1ccccc1 | inactive | inactive | inactive | inactive | 92% (active) | – | inactive | inactive | – | inactive | inactive | inactive | 42.9% (active) | inactive | inactive | inactive | inactive | inactive | – | –
CC(C)(C)CC(C)(C)NCC(O)COc1ccc2c(c1)CCC2 (stereo not given) | inactive | inactive | inactive | inactive | 100% (active) | – | inactive | inactive | – | inactive | inactive | inactive | – | inactive | inactive | inactive | inactive | inactive | inactive | –
CN(C)CCCN(Cc1cc2cc3c(cc2[nH]c1=O)OCO3)C(=S)NCc1ccco1 | inactive | inactive | inactive | inactive | 93% (active) | 69% (active) | inactive | inactive | – | inactive | inactive | inactive | 26.8% (active) | inactive | inactive | inactive | – | inactive | – | –
CN1CCN(c2ccc(NC(=O)c3ccc(Br)o3)cc2)CC1 | inactive | inactive | inactive | inactive | 91% (active) | 46% (active) | inactive | inactive | – | inactive | inactive | inactive | – | inactive | inactive | inactive | – | inactive | inactive | –
